Pf Dd2 growth: Plasmodium falciparum Dd2 growth inhibition; 4.3% of 120,000 active; P. falciparum Dd2 growth, SYBR Green, 72 h; Potency, µM (titrated, usually from 28.9 µM), inactives show at the highest dose activity, negative = inhibition, hits mostly inhibitors; active = well fitted inhibition curve with a large enough effect;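 also: plate controls were DMSO vehicle for no effect and reference drug for full effect; nearly all actives have a fitted effect of over 65% in size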
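Readout: SYBR Green fluorescence, 485 nm excitation, 535 nm emission, after ~16 h lysis at 37C. Before that, Dd2-infected red cells (2.5% hematocrit) grew 72 h with compound, 29 uM top final concentration.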
* hit, by the source's call; i = inactive; [ ] = dose if it differs, or a comment. Only a selection was taken, and hits are over-represented in it overall. Potency is read from the fitted curve at half-maximal effect.

SMILES	Pf Dd2 growth
Cc1cnc(CCNC(=O)c2cnccn2)n1CC1CC1	-1.4%
CCC[C@@H]1CN(c2nc(C(=O)OCC)co2)C[C@H]1NS(C)(=O)=O	16.4%
CC1(CCCCc2ccccc2)COc2ccc(C(=O)NCc3ccncc3)cc2N1 (configuration not stated)	i
COc1ccc(-c2nnc(SCC(=O)NC3CCCCC3)nc2-c2ccc(OC)cc2)cc1	39.1%
Cc1cc(NC(=O)CSc2nc3c([nH]c4ccccc43)c(=O)n2-c2ccc(Cl)cc2)no1	-2.7%
CCOc1ccccc1CNC(=O)c1cc2cn(C3CCCC3)cc2s1	12.6µM*
O=C(NC1CCN(c2cc(-c3ccc(F)cc3)[nH]n2)CC1)c1cccnc1	i
CCOc1ccccc1C1NC(=O)N(CC(=O)Nc2cccc(Cl)c2)C2=C1C(=O)OC2 (configuration not stated)	i
CS(=O)(=O)c1ccc(CN2C[C@H](O)C[C@H]2c2nc(-c3cnccn3)no2)cc1	-26.1%[44.1 µM]
O=C(c1ccc(F)cc1)c1cn(Cc2ccccc2F)c2cc3c(cc2c1=O)OCCO3	61.2%[5.79 µM]
c1ccc2c(c1)CCC(N1CCN(Cc3cc4n(n3)CCCNC4)CC1)C2 (configuration not stated)	i
CCNC(=O)N(C1CC1)C1CCOC2(CCN(C(=O)Cc3ccccc3)CC2)C1 (configuration not stated)	1.9%
Cc1noc(C)c1CNCC1(CO)C[C@@H](O)[C@@H](O)C1 (some centres not stated)	-9.9%[44.1 µM]
C[C@@H](NC(=O)c1cccnc1)c1onc(-c2cccnc2)c1C(=O)O	20.1%[44.1 µM]
C#CCN[C@H]1C[C@@H]2c3[nH]c4ccccc4c3C[C@@H](C(=O)OC)N2[C@H](c2ccc(F)cc2)C1	12.6µM*
CCOC(=O)C1=C(C)N=C2SC=C(CC(=O)Nc3cccc(OC)c3)N2C1c1cccc(OC)c1 (configuration not stated)	11.2µM*
CCCc1cc(CN(C)c2nc(CCN)nc3sc(C)c(C)c23)[nH]n1	10µM*
CCOc1ccc(-c2cn3c(n2)sc2cc(C(=O)NCCc4ccc(OC)c(OC)c4)ccc23)cc1	3.55µM*
COc1ccc(Nc2nnc(-c3ccc(C)c(S(=O)(=O)NCc4nc5ccccc5[nH]4)c3)c3ccccc23)cc1	74.8%
Cc1ccc(NC(=O)N2CCC(OC3CCN(S(C)(=O)=O)CC3)CC2)cc1C	i
COc1cc(CNC(C)C)ccc1OCC(O)CN1CCSCC1 (configuration not stated)	-17.3%
NCc1ccc(Oc2ccc(F)c(Cl)c2)cc1	-26.3%[44.1 µM]
C[S+](=O)([O-])N1CC2(CCCCN2Cc2ccc(Cl)cc2)Cc2ccccc21 (configuration not stated)	-26.9%
O=C(c1ccc(Cl)cc1)N1CCC2(CC1)C(=O)NCN2Cc1ccccc1	3.5%
CCCc1cnc2c(c1SCc1cccc(C)c1)c(=O)n(C)c(=O)n2C	11.2µM*
SMILES	Pf Dd2 growth
Cc1ccc(C)c(N2CCN(S(=O)(=O)c3ccc4c(c3)CCCN4C(=O)C3CCC3)CC2)c1	5.9%
O=C(CC1CCCC1)NC1CCN(c2cnn(Cc3ccccc3)c(=O)c2)CC1	i
O=C(c1ccc2c(c1)N(Cc1ccccc1F)C(=O)c1ccccc1S2(=O)=O)N1CCCCCC1	i
CC1(c2ccccc2)N(Cc2ccccc2C#N)C(=O)OC12CCN(C(=O)c1ccc(F)cc1)CC2 (configuration not stated)	i
COc1ccc(-n2nc3n(c2=O)CCN(Cc2ccc(N(C)C)cc2)C3)cc1	-10.1%
Cc1cccc(C(=O)Nc2c(C(=O)N3CCN(c4ccc(F)cc4)CC3)oc3ccccc23)c1	12.6µM*
Cc1ccc(C)c(S(=O)(=O)N(C)CC2CCOCC2)c1	-12.2%
Cn1nc2n(c1=O)CCC(N)CC2 (configuration not stated)	29.7%
Cc1ccccc1-c1[nH]nc2ncc(-c3ccsc3)nc12	i
CNC(=O)[C@@H]1CN(C(=O)NCc2cccc(OC)c2)C[C@H]1c1n[nH]c(C)n1	2.0%
Cc1ccc(NC(=O)c2oc3ccc(S(=O)(=O)N4CCCCCC4)cc3c2C)cc1Cl	21.5%
CCN1C(=O)c2ccccc2Sc2ccc(NC(=O)c3ccc(Cl)cc3)cc21	i
O=C1Cc2c(-c3cccc4ccccc34)n[nH]c2CN1Cc1ccccn1	-4.3%[44.1 µM]
CCOc1ccc(CCNC(=O)c2nn(-c3ccc(OC)c(Cl)c3)c(=O)c3c2c2ccccc2n3C)cc1OCC	2.82µM*
Cc1ccc(Cn2cnc3nc4c(cc3c2=O)CCCC4)cc1	-23.8%
CC(C)NC(=O)C[C@@H]1O[C@H](Cn2cc(CN(C)Cc3ccccc3)nn2)[C@@H](O)[C@H]1O	25.0%[44.1 µM]
CN1C[C@H](O)C[C@H]1c1nnc2n1CCN(C(=O)C1CCC1)CC2	1.2%
Cc1ccc(CNS(=O)(=O)c2cc(Br)cc3c2N(C(=O)C2CC2)CC3)cc1	-1.2%
CC(=O)c1ccc(NC(=O)c2ccc(-c3nc(CSc4ccccc4)c(C)o3)cc2)cc1	-24.5%
Cc1nn(-c2ccc(C(C)C)cc2)c(C)c1[C@@H]1C=C[C@@H](NC(=O)Nc2ccc(Cl)cc2)C1	-2.6%
COCCNC(=O)c1ccc2c(c1)N(C)C(CC(=O)NC1CCOCC1)CO2 (configuration not stated)	7.3%
COc1cccc(NC(=O)c2cccc3c(=O)c4c([nH]c23)CCCC4)c1	0.891µM*
COc1ccc(-n2ncc(C(=O)Nc3ccc(C)cc3Cl)c2C2CCN(C(=O)OC(C)(C)C)CC2)cc1	-6.7%
CCc1nc(-c2nnn3c2COC(c2ccc(OC)cc2)C3)no1 (configuration not stated)	i
O=C1CCN(CC2CC2)CCCC(c2nc(-c3cccnc3)no2)CCN1 (configuration not stated)	i
SMILES	Pf Dd2 growth
COC(=O)c1ccc2c(c1)N(Cc1ccccc1)C(=O)c1ccccc1S2(=O)=O	56.5%
CCOc1ccc(Nc2c(S(=O)(=O)c3ccc(C)cc3)cnc3cc(OC)c(OC)cc23)cc1	-27.9%
CN(Cc1ccc(-c2ccccc2)cc1)Cc1ccc(C(F)(F)F)cc1	0.1%
Cc1cc(CN(C)C(=O)CC(c2ccccc2)c2ccc3c(c2)OCO3)n[nH]1 (configuration not stated)	i
CC(C)(C)C(=O)Nc1cccc(-c2cn3cccnc3n2)c1	-5.6%
O=C1NC(=NC2CCCC2)C2(CCN([S+](=O)([O-])c3cccc(C(F)(F)F)c3)CC2)N1c1cc(F)cc(F)c1	-7.5%
COc1ccc(C2C(C(=O)Nc3ccc(Cl)cc3)=C(C)Nc3nc(SCc4cccc(C)c4)nn32)cc1OC (configuration not stated)	8.1%
CC(C)c1nc2c(c(-c3ccc(Cl)cc3)n1)CCN(Cc1cccc3ccccc13)CC2	11.2µM*
COc1ccc(CNC(=O)N2CC[C@@](O)(C3CCC3)[C@H](C)C2)cc1	-11.4%
COc1ccc(CN2C[C@H]3CN(Cc4ccc(OC(F)(F)F)cc4)CCN3C2=O)cc1	i
Cn1cc(-c2ccc(O)c(F)c2)c2nc(COc3ccc(Cl)cc3)cn2c1=O	10µM*
Cc1ccc(-n2c(=O)c3ccc(C(=O)NCc4ccccc4Cl)cc3n(CC(N)=O)c2=O)cc1	22.5%
COCc1nc(-c2ccc(OC3CN(C(=O)c4ccc(OC)nc4)C3)cc2)no1	-26.0%
CCc1nn(-c2ccc(OC)cc2)c(Oc2ccccc2F)c1CCC(=O)NC(C)C	7.94µM*
O=C1CC2CCN(Cc3nc4ccccc4s3)CC2CCN1 (configuration not stated)	3.5%

From PubChem BioAssay
